Data from PubChem BioAssay (Tox21).
Inconclusive results are not listed. The source made the active and inactive calls. Unless noted, calls come from the whole dose curve; as a rule, active = well fitted curve in the direction sought with a large enough effect in the repeat runs; inconclusive = weak or mixed curves; inactive = no such curve, though single readings can be large; an effect the other way counts as inactive or inconclusive.

Assays:
[1] = molecular target: Luciferin 4-monooxygenase (Photinus pyralis) (UniProt P08659); test: qHTS assay to identify small molecule inhibitors of firefly luciferase (AID 1224835); note: nearly all actives have a fitted effect of over 25% in size
How it was run: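 Biochemical qHTS: compounds run as interplate titrations against purified firefly enzyme, with D-luciferin and ATP each at its KM concentration. Light output recorded by CCD imaging.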

[2] = molecular target: Nuclear receptor subfamily 1 group I member 3 (Homo sapiens) (UniProt Q14994); test: qHTS assay to identify small molecule antagonists of the constitutive androstane receptor (CAR) signaling pathway (AID 1224838); note: nearly all actives have a fitted effect of over 40% in size; note: potency is the fitted concentration of half-maximal effect
How it was run: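 Inhibition of CITCO-driven (50 nM final) CYP2B6 reporter expression is measured in HepG2 cells stably carrying hCAR. Fifteen compound concentrations are applied for 24 h at 37 C, followed by luciferase luminescence.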

[3] = molecular target: Nuclear receptor subfamily 1 group I member 3 (Homo sapiens) (UniProt Q14994); test: qHTS assay to identify small molecule agonists of the constitutive androstane receptor (CAR) signaling pathway (AID 1224839); note: nearly all actives have a fitted effect of over 15% in size; note: potency is the fitted concentration of half-maximal effect
How it was run: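 A 15-concentration quantitative screen uses HepG2 cells co-transfected stably with human CAR and CYP2B6-2.2kb reporter. Treatment lasts 24 h with 0.75 uM PK11195 final present; ONE-Glo luminescence is the signal.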

[4] = qHTS assay to identify small molecule antagonists of the estrogen related receptor signaling pathway with the pleiotropic PPARgamma coactivator (PGC) from Tox21 10K library (AID 1224841; call rule not given here; note: actives are mostly falling curves and most rising ones were filed inactive; nearly all actives have a fitted effect of over 50% in size; note: potency is the fitted concentration of half-maximal effect)
How it was run: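 One-Glo luminescence, measured after half an hour at room temperature, quantified reporter output of PGC/ERR cells. These had been plated at 2,000 per well, incubated 6 h, dosed with compounds in DMSO, then kept 18 h at 37 C.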

[5] = qHTS assay to identify small molecule agonists of the estrogen related receptor signaling pathway with the pleiotropic PPARgamma coactivator (PGC) from Tox21 10K library (AID 1224842); note: nearly all actives have a fitted effect of over 15% in size
How it was run: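 PGC/ERR reporter cell line, 2,000 cells per well, incubated 6 h at 37 C before 23 nL compound in DMSO was added. After 18 h at 37 C, One-Glo luminescence read following 30 min at room temperature.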

[6] = qHTS assay to identify small molecule agonists of H2AX (AID 1224845; active = well fitted activation curve with a large enough effect in the signal ratio in the repeat runs, not every such curve was filed as active; the % refers to the signal ratio)
How it was run: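 Wild-type CHO-K1 cells, plated overnight, exposed 3hr at 37C to 15 concentrations (0.76% DMSO final). Lysed, then HTRF anti-pH2AX (S139) cryptate and anti-H2AX-d2 antibodies, 24 hr room temperature; 665/620 nm emission read.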

[7] = qHTS assay to identify small molecule agonists of the hypoxia (HIF-1) signaling pathway (AID 1224846; active = well fitted activation curve with a large enough effect in the signal ratio in the repeat runs, not every such curve was filed as active; the % refers to the signal ratio)
How it was run: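 ME-180 HRE-bla reporter cells; compounds in DMSO, 17 h at 37C; read-out beta-lactamase via CCF4-AM FRET.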

[8] = qHTS assay to identify small molecule agonists of H2AX - cell viability counter screen (AID 1224847; calls by dose curve; note: top concentration of the series differs between compounds; nearly all actives have a fitted effect of over 30% in size)
How it was run: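 We seed wild-type CHO-K1 cells overnight, treat them for 3 hr at 37C with compounds in 15-concentration series, and quantify remaining viability by CellTiter-Glo luminescence.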

[9] = qHTS assay to identify small molecule agonists of the estrogen related receptor (ERR) signaling pathway from Tox21 library (AID 1224849; calls by dose curve; note: nearly all actives have a fitted effect of over 15% in size); settings: ERR reporter cell line, ONE-Glo luciferase, 18 h; at 92.4 µM (top of the series) unless noted
How it was run: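 Luciferase activity in ERR pathway reporter cells served as the agonist readout; exposure lasted 18 h at 37 C, with ONE-Glo detection after 30 min at room temperature.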

[10] = qHTS RealTime-Glo MT Cell Viability Assay in HepG2 cells - 24 hour (AID 1224867); note: nearly all actives have a fitted effect of over 50% in size
How it was run: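 HepG2 cells were seeded at 600 cells/well together with NanoLuc luciferase and a cell-permeant prosubstrate, preincubated 5 h at 37 C/5% CO2, then pin-dosed with compounds in DMSO. Nonlytic luminescence from viable cells was read at each time point.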

[11] = qHTS RealTime-Glo MT Cell Viability Assay in HEK293 cells - 32 hour (AID 1224868); note: nearly all actives have a fitted effect of over 50% in size; note: potency is the fitted concentration of half-maximal effect
How it was run: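 HEK293 cells were seeded at 600 cells/well together with NanoLuc luciferase and cell-permeant prosubstrate, preincubated 5 h at 37 C/5% CO2, then given compound in DMSO by pintool. Luminescence from viable-cell prosubstrate reduction was read repeatedly over 40 h.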

[12] = qHTS RealTime-Glo MT Cell Viability Assay in HepG2 cells - 40 hour (AID 1224870); note: nearly all actives have a fitted effect of over 50% in size
How it was run: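 HepG2 cells (600/well) mixed with RealTime-Glo MT reagent, settled 5 h at 37 C/5% CO2 before compound addition. Nonlytic NanoLuc luminescence from viable-cell prosubstrate reduction read repeatedly during 40 h treatment at 37 C.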

[13] = qHTS assay to identify small molecule antagonists of the estrogen related receptor (ERR) signaling pathway from Tox21 library - cell viability counter screen (AID 1224834); note: nearly all actives have a fitted effect of over 30% in size; note: potency is the fitted concentration of half-maximal effect
How it was run: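 Counter screen run in ERR cells (2,000 cells/well): cells pre-incubated 6 h, then treated with compounds for 17.5 h at 37 C. Fluorescence was read 30 min after CellTiter-Fluor addition.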

[14] = qHTS assay to identify small molecule agonists of the constitutive androstane receptor (CAR) signaling pathway - cell viability counter screen (AID 1224836); note: nearly all actives have a fitted effect of over 45% in size
How it was run: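 Counter screen multiplexed with the CAR reporter readout: HepG2 cells co-transfected with hCAR and the CYP2B6-2.2kb construct receive a 15-concentration compound series and 0.75 uM PK11195 (final), then CellTiter-Fluor fluorescence is read after 23 h.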

[15] = qHTS assay to identify small molecule antagonists of the constitutive androstane receptor (CAR) signaling pathway - cell viability counter screen (AID 1224837); note: nearly all actives have a fitted effect of over 45% in size; note: potency is the fitted concentration of half-maximal effect
How it was run: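 CITCO at 50 nM final was added alongside compounds (15 concentrations) to double-stable hCAR/CYP2B6-2.2kb HepG2 cells. Following 23 hr at 37 C, cell viability was quantified by CellTiter-Fluor fluorescence intensity.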

[16] = qHTS assay to identify small molecule antagonists of the estrogen related receptor signaling pathway with the pleiotropic PPARgamma coactivator (PGC) from Tox21 10K library - cell viability counter screen (AID 1224840; active = well fitted cell-killing curve with a large enough effect in the repeat runs, not every such curve was filed as active; note: nearly all actives have a fitted effect of over 40% in size)
How it was run: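 Readout: fluorescence intensity from CellTiter-Fluor after 30 min at 37 C/5% CO2. Preceded by 17.5 h treatment of PGC/ERR cells with DMSO-dissolved compounds, added 6 h post-seeding.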

[17] = qHTS assay to identify small molecule agonists of the hypoxia (HIF-1) signaling pathway - cell viability counter screen (AID 1224844; calls by dose curve; note: nearly all actives have a fitted effect of over 50% in size)
How it was run: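 In this counter screen, HRE-bla ME-180 cell viability after 17 hrs of compound exposure at 37C was read by CellTiter-Glo luminescence, multiplexed with the beta-lactamase reporter measurement.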

[18] = qHTS assay to identify small molecule antagonists of the estrogen related receptor (ERR) signaling pathway from Tox21 library (AID 1224848); note: nearly all actives have a fitted effect of over 50% in size; note: potency is the fitted concentration of half-maximal effect
How it was run: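 Quantitative high-throughput format: ERR reporter cells (2,000/well) pre-incubated 6 h, treated 18 h at 37 C with compounds in DMSO alongside positive and negative controls, then read by ONE-Glo luminescence.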

[19] = A CellTox Green Cytotoxicity Assay to monitor cytotoxicity in HEK293 cells - 0 hour (AID 1224869); note: nearly all actives have a fitted effect of over 50% in size
How it was run: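 Real-time, in one plate: 600 HEK293 cells/well with dead-cell DNA dye, pinned compound after 5 h, 37 C incubation over 40 h; viable cells give no appreciable fluorescence.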

[20] = molecular target: Thyrotropin receptor (Homo sapiens) (UniProt P16473); test: qHTS assay to identify small molecule agonists of the thyroid stimulating hormone receptor (TSHR) signaling pathway (AID 1224843; calls by dose curve; note: nearly all actives have a fitted effect of over 45% in size; note: potency is the fitted concentration of half-maximal effect)
How it was run: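 Agonist-mode screen: TSHR HEK293 cells received test chemicals for half an hour at room temperature, then HTRF cAMP detection reagents for one hour prior to fluorescence measurement. Each chemical ran as a 15-concentration series, triplicated.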
% is set by controls: 0 for no effect and ±100 for the full control effect.

Sequence of Thyrotropin receptor (Homo sapiens) (P16473 whole entry, looked up): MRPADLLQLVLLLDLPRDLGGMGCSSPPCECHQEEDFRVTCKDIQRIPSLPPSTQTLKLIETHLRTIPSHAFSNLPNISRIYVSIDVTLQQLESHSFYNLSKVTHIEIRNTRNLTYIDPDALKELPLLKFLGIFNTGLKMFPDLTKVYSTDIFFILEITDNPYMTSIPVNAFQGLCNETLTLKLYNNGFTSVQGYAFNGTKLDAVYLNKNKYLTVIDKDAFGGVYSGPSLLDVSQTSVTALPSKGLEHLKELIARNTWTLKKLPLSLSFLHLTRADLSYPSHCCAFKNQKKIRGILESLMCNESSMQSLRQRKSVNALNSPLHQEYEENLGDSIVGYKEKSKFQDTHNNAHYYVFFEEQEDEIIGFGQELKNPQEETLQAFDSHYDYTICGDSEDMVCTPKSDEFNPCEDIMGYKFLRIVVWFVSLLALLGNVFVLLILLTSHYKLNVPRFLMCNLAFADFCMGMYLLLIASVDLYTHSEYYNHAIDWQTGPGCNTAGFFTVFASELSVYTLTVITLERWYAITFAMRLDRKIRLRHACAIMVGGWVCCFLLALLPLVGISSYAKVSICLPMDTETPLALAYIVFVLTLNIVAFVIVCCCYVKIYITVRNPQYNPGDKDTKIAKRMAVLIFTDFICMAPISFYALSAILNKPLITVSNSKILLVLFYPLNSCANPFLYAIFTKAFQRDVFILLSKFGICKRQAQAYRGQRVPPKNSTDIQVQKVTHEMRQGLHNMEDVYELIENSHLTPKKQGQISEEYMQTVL
Sequence of Luciferin 4-monooxygenase (Photinus pyralis) (P08659 whole entry, looked up): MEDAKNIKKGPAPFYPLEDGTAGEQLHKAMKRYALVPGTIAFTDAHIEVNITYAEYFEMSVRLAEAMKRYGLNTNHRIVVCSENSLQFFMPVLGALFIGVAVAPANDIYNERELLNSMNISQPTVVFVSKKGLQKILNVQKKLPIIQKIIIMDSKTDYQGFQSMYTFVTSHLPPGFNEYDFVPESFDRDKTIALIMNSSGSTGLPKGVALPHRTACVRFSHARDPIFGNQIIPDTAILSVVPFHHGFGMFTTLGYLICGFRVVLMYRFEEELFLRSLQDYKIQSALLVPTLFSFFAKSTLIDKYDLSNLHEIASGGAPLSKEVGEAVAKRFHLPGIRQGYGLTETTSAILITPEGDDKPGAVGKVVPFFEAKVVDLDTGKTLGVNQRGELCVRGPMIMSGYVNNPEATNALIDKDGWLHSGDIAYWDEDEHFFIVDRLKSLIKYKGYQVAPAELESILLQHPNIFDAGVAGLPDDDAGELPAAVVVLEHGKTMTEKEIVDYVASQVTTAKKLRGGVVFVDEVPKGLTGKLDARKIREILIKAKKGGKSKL
Sequence of Nuclear receptor subfamily 1 group I member 3 (Homo sapiens) (Q14994 whole entry, looked up): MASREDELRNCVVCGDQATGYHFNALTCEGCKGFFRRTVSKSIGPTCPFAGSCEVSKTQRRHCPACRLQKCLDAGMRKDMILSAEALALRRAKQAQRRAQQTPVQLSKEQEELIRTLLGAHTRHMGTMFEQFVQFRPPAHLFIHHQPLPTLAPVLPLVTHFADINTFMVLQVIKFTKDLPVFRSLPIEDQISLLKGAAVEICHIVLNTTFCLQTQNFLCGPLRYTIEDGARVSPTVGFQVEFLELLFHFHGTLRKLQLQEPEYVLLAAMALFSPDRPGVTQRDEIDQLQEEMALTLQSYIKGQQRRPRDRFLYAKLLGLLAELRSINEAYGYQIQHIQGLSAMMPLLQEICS

CCC(C)(C)c1cc(-n2nc3ccccc3n2)c(O)c(C(C)(C)CC)c1
active: Potency [4] 49.3 µM | Potency [11] 22.2 µM
inactive: Potency [1] | Potency [2] | Potency [3] | outcome [5] | Potency [6] | outcome [7] | Potency [8] | activity change, positive = activation [9] -66.5% | Potency [10] | Potency [12]

CCCCCCBr
inactive: Potency [13] | Potency [14] | Potency [15] | Potency [2] | Potency [3] | Potency [16] | outcome [5] | Potency [17] | Potency [6] | outcome [7] | Potency [8] | Potency [18] | activity change, positive = activation [9] 0.352% | Potency [10] | Potency [11] | Potency [19] | Potency [12]

COP(=S)(OC)Oc1c(Cl)cc(C)cc1Cl
active: Potency [3] 27.3 µM
inactive: Potency [13] | Potency [14] | Potency [15] | Potency [16] | Potency [4] | outcome [5] | Potency [17] | Potency [6] | outcome [7] | Potency [8] | activity change, positive = activation [9] 0.872% | Potency [10] | Potency [11] | Potency [12]

CC1=C(C(=O)Nc2ccccc2)S(=O)(=O)CCO1
inactive: Potency [1] | Potency [15] | Potency [3] | Potency [20] | Potency [6] | Potency [8] | Potency [10]
active: Potency [13] 61.1 µM | Potency [11] 48.9 µM

CCCCCCI
inactive: Potency [13] | Potency [14] | Potency [15] | Potency [3] | Potency [16] | outcome [5] | Potency [17] | Potency [6] | outcome [7] | Potency [8] | Potency [18] | activity change, positive = activation [9] -0.122% | Potency [11] | Potency [19]

C[C@]12CC[C@H]3[C@@H](CC=C4C[C@@H](O)CC[C@@]43C)[C@@H]1CC[C@@H]2O
inactive: Potency [13] | Potency [14] | Potency [15] | Potency [16] | Potency [17] | Potency [6] | Potency [8] | Potency [10] | Potency [11] | Potency [19] | Potency [12]

O=c1oc2ccccc2c(O)c1C1CCCc2ccccc21 (centres undefined)
inactive: Potency [13] | Potency [14] | Potency [15] | Potency [2] | Potency [3] | Potency [16] | outcome [5] | Potency [17] | Potency [6] | outcome [7] | Potency [8] | activity change, positive = activation [9] -20.9% | Potency [10] | Potency [11] | Potency [19] | Potency [12]
active: Potency [4] 54.5 µM

CC1COC2(c3ccccc3Cl)c3cc(Cl)ccc3NC(=O)CN12 (centres undefined)
inactive: Potency [1] | Potency [14] | Potency [15] | Potency [3] | Potency [16] | outcome [5] | Potency [20] | Potency [17] | Potency [6] | outcome [7] | Potency [8] | activity change, positive = activation [9] -27.8% [at 42.5 µM] | Potency [10] | Potency [19] | Potency [12]
active: Potency [4] 21.1 µM

BrCCCCCCBr
inactive: Potency [13] | Potency [14] | Potency [15] | Potency [2] | Potency [3] | Potency [20] | Potency [17] | Potency [6] | outcome [7] | Potency [8] | Potency [10] | Potency [11] | Potency [12]

CCOC(=O)C(c1c(O)c2ccccc2oc1=O)c1c(O)c2ccccc2oc1=O
inactive: Potency [13] | Potency [14] | Potency [3] | Potency [16] | Potency [20] | Potency [6] | Potency [10] | Potency [11] | Potency [12]

CCOC(=O)CP(=O)(OCC)OCC
inactive: Potency [13] | Potency [1] | Potency [14] | Potency [4] | outcome [5] | Potency [17] | Potency [6] | outcome [7] | Potency [8] | activity change, positive = activation [9] 4.99% | Potency [10] | Potency [11] | Potency [19] | Potency [12]

CC(C)(C)OC(=O)c1ncn2c1[C@@H]1CCCN1C(=O)c1c(Br)cccc1-2
active: Potency [18] 23.7 µM
inactive: Potency [1] | Potency [14] | Potency [15] | Potency [3] | Potency [16] | outcome [5] | Potency [20] | Potency [17] | outcome [7] | Potency [8] | activity change, positive = activation [9] -34.2% [at 42.5 µM] | Potency [10] | Potency [11] | Potency [12]

O=C(Nc1ccccc1)N(Cc1ccc(Cl)cc1)C1CCCC1
active: Potency [13] 48.6 µM | Potency [15] 61.1 µM | Potency [11] 24.5 µM
inactive: Potency [1] | outcome [5] | Potency [17] | Potency [6] | outcome [7] | activity change, positive = activation [9] -60.6% | Potency [19]

CC(C)(C)NCC(O)c1cc(Cl)c(N)c(Cl)c1 (centres undefined)
inactive: Potency [1] | Potency [16] | Potency [4] | outcome [5] | Potency [17] | Potency [6] | outcome [7] | Potency [8] | Potency [18] | activity change, positive = activation [9] 6.3% [at 42.5 µM] | Potency [10] | Potency [11] | Potency [19] | Potency [12]
active: Potency [20] 0.0021 µM

CSc1nc(N=[N+]=[N-])nc(NC(C)C)n1
inactive: Potency [1] | Potency [14] | Potency [15] | Potency [16] | Potency [20] | Potency [17] | Potency [6] | outcome [7] | Potency [8] | Potency [10] | Potency [19] | Potency [12]
active: Potency [3] 54.5 µM

Nc1n[nH]c(N)n1
active: Potency [2] 27.8 µM
inactive: Potency [13] | Potency [1] | Potency [15] | Potency [3] | Potency [16] | Potency [20] | Potency [17] | Potency [6] | outcome [7] | Potency [8] | Potency [10] | Potency [19] | Potency [12]
